Experiment [1] is described as follows: qHTS assay to test for compound auto fluorescence at 535 nm (green) in HEK293 cells (AID 720680). For orientation: Quantitative high-throughput screening tests each substance at several concentrations.
Experiment [2] in a line: qHTS assay to test for compound auto fluorescence at 460 nm (blue) in HEK293 cell free culture (AID 720681). The gist of the method: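 Compounds were added to cell-free DMEM with 10% FBS and fluorescence read directly. The blue channel used 405 nm excitation and 460 nm emission, with triamterene as the reference fluorophore.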
A short description of experiment [3]: qHTS assay to test for compound auto fluorescence at 535 nm (green) in HEK293 cell free culture (AID 720682). In outline:
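DMEM + 10% FBS, cell-free; cpd or DMSO pinned in; Ex485/Em535 read; output as fluorescein-equivalent signal.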

Experiment [4] in a line: qHTS assay to test for compound auto fluorescence at 590 nm (red) in HEK293 cell free culture (AID 720683). The gist of the method:
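Cell-free wells of DMEM with 10% FBS received compound, and intrinsic fluorescence was read at excitation/emission 540/590 nm. Values expressed as equivalence to Rose Bengal sodium.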

The nature of experiment [5]: qHTS assay to test for compound auto fluorescence at 590 nm (red) in HepG2 cell free culture (AID 720684). In outline:
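Compound was pinned into wells holding MEM with 10% FBS and no cells, and red fluorescence was read at Ex/Em 540/590 nm. Signal is expressed as auto fluorescence equivalency relative to Rose Bengal sodium.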

A short description of experiment [6]: qHTS assay to test for compound auto fluorescence at 460 nm (blue) in HepG2 cell free culture (AID 720685). In outline:
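Compound (23 nL) or DMSO pinned into cell-free MEM with 10% FBS; blue fluorescence read at 405/460 nm excitation/emission, expressed as auto-fluorescence equivalency to triamterene.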

The nature of experiment [7]: qHTS assay to test for compound auto fluorescence at 535 nm (green) in HepG2 cell free culture (AID 720686).
Experiment [8] in a line: qHTS assay to test for compound auto fluorescence at 460 nm (blue) in HepG2 cells (AID 720687). In outline:
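HepG2 cells in MEM with 10% FBS, attached overnight at 37 C, were exposed to compound or DMSO for 1 hr at 37 C, 5% CO2. Blue fluorescence was read at 405/460 nm, with triamterene as reference fluorophore.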

The target in experiment [9] is Glucocorticoid receptor (Homo sapiens) (UniProt P04150). The experiment can be described thus: qHTS assay to identify small molecule agonists of the glucocorticoid receptor (GR) signaling pathway (AID 720691; active = well fitted activation curve with a large enough effect in the signal ratio in the repeat runs, not every such curve was filed as active; the % refers to the signal ratio). The note with it: GR-bla HeLa, beta-lactamase reporter ratio, 18 h; activation: at 62.4 µM (top of the series). The gist of the method: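 Beta-lactamase reporter activity, read as fluorescence intensity, was measured in GR-bla HeLa cells exposed to compounds for 18 h at 37 C and then loaded with LiveBLAzer B/G FRET substrate for 2 h at room temperature.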

Experiment [10] shares this target. The experiment can be described thus: qHTS assay to identify small molecule antagonists of the glucocorticoid receptor (GR) signaling pathway (AID 720692; active = well fitted inhibition curve with a large enough effect in the signal ratio in the repeat runs, not every such curve was filed as active; the % refers to the signal ratio; also: potency is read from the fitted curve at half-maximal effect). In outline: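 Fluorescence from cleaved LiveBLAzer B/G FRET substrate reports GRE-driven beta-lactamase in HeLa cells; compounds are tested against 5 nM dexamethasone (final) over 18 h at 37 C, substrate incubation 2 h at room temperature.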

Experiment [11] is described as follows: qHTS assay to identify small molecule antagonists of the glucocorticoid receptor (GR) signaling pathway - cell viability counter screen (AID 720693). Also: nearly all actives have a fitted effect of over 55% in size.
Experiment [12] in a line: qHTS assay for identifying genotoxic compounds that show differential cytotoxicity against isogenic chicken DT40 cell lines with known DNA damage response pathways - wild type cell line (AID 743012). Also: nearly all actives have a fitted effect of over 60% in size. Also: potency is read from the fitted curve at half-maximal effect. The gist of the method:
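Quantitative HTS on parental DT40 cells: 40 h compound treatment at 37 C/5% CO2, with viability then determined by CellTiter-Glo luminescence. Values serve as the DNA repair-proficient reference for differential cytotoxicity.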

Experiment [13] is described as follows: qHTS assay for identifying genotoxic compounds that show differential cytotoxicity against isogenic chicken DT40 cell lines with known DNA damage response pathways - Rev3 mutant cell line (AID 743014). Also: nearly all actives have a fitted effect of over 55% in size. Also: potency is read from the fitted curve at half-maximal effect.
Experiment [14] in a line: qHTS assay for identifying genotoxic compounds that show differential cytotoxicity against isogenic chicken DT40 cell lines with known DNA damage response pathways - Rad54/Ku70 mutant cell line (AID 743015). Also: nearly all actives have a fitted effect of over 60% in size. Also: potency is read from the fitted curve at half-maximal effect.
The nature of experiment [15]: qHTS assay to identify small molecule antagonists of the androgen receptor (AR) signaling pathway - cell viability counter screen (AID 743033; also: nearly all actives have a fitted effect of over 45% in size).
A short description of experiment [16]: qHTS assay to identify small molecule antagonists of the androgen receptor (AR) signaling pathway using the MDA cell line - cell viability counter screen (AID 743041; also: nearly all actives have a fitted effect of over 45% in size). In outline: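 MDA-kb2 AR-luc cells (MMTV-luciferase, AR/GR responsive) treated with compounds plus R1881 agonist for 16 h at 37C. CellTiter-Fluor added at 15.5 h; fluorescence read after 30 min in the same wells.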

Experiment [17] addresses Androgen receptor (Homo sapiens) (UniProt P10275). The experiment can be described thus: qHTS assay to identify small molecule agonists of the androgen receptor (AR) signaling pathway (AID 743036; active = well fitted activation curve with a large enough effect in the signal ratio in the repeat runs, with a control signal flat, not every such curve was filed as active; the % refers to the signal ratio). In outline:
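Screening used 2,000 AR-bla HEK293 cells per well, treated 16 h at 37C with test compounds in DMSO alongside positive and DMSO-only controls; beta-lactamase activity was then read by LiveBLAzer B/G FRET fluorescence after 2 h at room temperature.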

The target is the same in experiment [18]. The experiment is described as follows: qHTS assay to identify small molecule agonists of the androgen receptor (AR) signaling pathway using the MDA cell line (AID 743040; also: nearly all actives have a fitted effect of over 20% in size). The gist of the method: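 MDA-kb2 breast carcinoma cells carrying MMTV-luciferase (responsive to AR and GR), plated 5 h then treated 16 h with compounds at 37C, 0% CO2. Read-out was ONE-Glo luminescence after 30 min at room temperature.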

Results filed as inconclusive are left out. Active and inactive are the calls of the source. Unless noted, calls follow the shape of the dose curve; as a rule, active = well fitted curve in the direction sought with a large enough effect in the repeat runs; inconclusive = weak or mixed curves; inactive = no such curve, though single readings can be large; an effect the other way counts as inactive or inconclusive.

Glucocorticoid receptor (Homo sapiens), sequence (P04150 whole entry, looked up): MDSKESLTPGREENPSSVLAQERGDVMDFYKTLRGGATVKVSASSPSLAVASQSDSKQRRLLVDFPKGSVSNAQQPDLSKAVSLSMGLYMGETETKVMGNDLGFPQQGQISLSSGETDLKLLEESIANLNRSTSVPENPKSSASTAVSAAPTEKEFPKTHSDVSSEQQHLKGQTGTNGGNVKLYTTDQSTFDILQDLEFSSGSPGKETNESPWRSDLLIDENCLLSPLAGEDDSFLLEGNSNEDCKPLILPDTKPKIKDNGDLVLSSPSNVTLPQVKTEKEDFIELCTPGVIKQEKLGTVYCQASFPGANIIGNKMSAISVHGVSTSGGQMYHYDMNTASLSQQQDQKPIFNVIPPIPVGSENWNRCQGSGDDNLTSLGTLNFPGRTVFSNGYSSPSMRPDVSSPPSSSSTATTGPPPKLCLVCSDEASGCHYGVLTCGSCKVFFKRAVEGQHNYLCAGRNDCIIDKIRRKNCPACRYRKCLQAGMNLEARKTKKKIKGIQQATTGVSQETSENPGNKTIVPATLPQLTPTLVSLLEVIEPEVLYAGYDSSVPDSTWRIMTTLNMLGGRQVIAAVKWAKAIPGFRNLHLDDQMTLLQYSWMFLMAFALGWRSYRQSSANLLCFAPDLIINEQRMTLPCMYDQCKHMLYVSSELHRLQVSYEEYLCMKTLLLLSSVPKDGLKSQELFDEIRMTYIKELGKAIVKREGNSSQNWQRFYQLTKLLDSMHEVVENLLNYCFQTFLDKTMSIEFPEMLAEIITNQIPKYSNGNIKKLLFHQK
Androgen receptor (Homo sapiens), sequence (P10275 whole entry, looked up): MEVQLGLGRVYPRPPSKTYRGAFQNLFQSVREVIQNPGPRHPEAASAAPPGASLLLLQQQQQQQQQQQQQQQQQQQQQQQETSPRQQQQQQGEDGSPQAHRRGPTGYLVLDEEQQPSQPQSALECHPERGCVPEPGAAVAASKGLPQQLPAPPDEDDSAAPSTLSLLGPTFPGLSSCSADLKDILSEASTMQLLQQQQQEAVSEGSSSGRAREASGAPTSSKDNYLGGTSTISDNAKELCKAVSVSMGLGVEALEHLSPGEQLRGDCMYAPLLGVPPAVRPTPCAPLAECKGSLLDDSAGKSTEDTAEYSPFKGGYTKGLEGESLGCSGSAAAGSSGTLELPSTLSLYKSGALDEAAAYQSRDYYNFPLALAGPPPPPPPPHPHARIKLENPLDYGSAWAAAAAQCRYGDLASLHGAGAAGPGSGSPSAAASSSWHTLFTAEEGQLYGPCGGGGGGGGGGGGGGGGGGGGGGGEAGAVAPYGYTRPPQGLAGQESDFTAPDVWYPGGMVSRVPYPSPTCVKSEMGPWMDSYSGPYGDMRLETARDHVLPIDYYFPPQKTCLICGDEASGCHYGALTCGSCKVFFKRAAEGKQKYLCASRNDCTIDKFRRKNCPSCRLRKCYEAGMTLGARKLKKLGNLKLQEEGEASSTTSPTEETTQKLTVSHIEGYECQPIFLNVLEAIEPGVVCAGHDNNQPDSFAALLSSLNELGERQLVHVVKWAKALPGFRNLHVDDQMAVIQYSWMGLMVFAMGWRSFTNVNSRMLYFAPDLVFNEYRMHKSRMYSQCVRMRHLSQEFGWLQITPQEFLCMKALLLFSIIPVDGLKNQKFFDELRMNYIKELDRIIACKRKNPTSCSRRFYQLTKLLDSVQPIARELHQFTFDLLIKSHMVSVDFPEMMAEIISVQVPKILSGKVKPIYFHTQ

Turning to `CN[C@@H]1[C@@H](O)[C@@H](O[C@@H]2[C@@H](O)[C@H](OC3OC(CN)=CCC3N)[C@@H](N)C[C@H]2N)OC[C@]1(C)O` (some centres undefined), the Potency result in experiment [1], in experiment [2], in [3], in [4], in experiment [5] and in experiment [7] was “inactive” in each case. In addition, the Potency entry in experiment [9], in experiment [10], in experiment [11], in experiment [12], in [13] and in experiment [14] was “inactive” in each case. The compound was classed as inactive in experiment [6] and in experiment [8].
For the compound `CCOC(=O)[C@H](CCc1ccccc1)N[C@H]1CCCN2CCC[C@@H](C(=O)O)N2C1=O`, the Potency result in experiment [1], in experiment [2], in [3], in [4], in [5] and in experiment [7] was “inactive” throughout. The Potency entry in [9], in experiment [10], in experiment [11], in experiment [12], in [13] and in experiment [14] was “inactive” each time. Further, the Potency entry in [15] was “inactive”. In addition, the call in experiment [6] and in experiment [8] was inactive.
For `CC(C)(S)[C@@H](N)C(=O)O`, the Potency entry in [1], in [2], in [3], in experiment [4], in experiment [5] and in experiment [7] was “inactive” throughout. For the same compound, the Potency result in experiment [9], in experiment [10], in experiment [11], in experiment [12], in experiment [13] and in [14] was “inactive” in each case. Moreover, the Potency result in experiment [15] and in experiment [16] was “inactive” in each case. In addition, the call in experiment [6] and in [8] was inactive.
With `CC1=C[C@H](O)CC(C)(C)[C@H]1/C=C/C(C)=C/C=C/C(C)=C/C=C/C=C(C)/C=C/C=C(C)/C=C/C1=C(C)C[C@@H](O)CC1(C)C`, the Potency entry in experiment [1], in experiment [2], in experiment [3], in [4], in experiment [5] and in [7] was “inactive” in each case. In addition, the Potency entry in experiment [9], in experiment [11], in [15], in [17], in [18] and in experiment [16] was “inactive” throughout. For the same compound, the compound was called inactive in experiment [6] and in [8]. Further, the Potency is 23.9 µM (active) in experiment [10], 11.9 µM (active) in experiment [12], 18.8 µM (active) in experiment [13] and 21.1 µM (active) in [14].
In the case of `CC(C)(C)NCC(O)c1ccc(O)c(CO)n1` (centres undefined), the Potency result in [1], in experiment [2], in [3], in [4], in experiment [5] and in experiment [7] was “inactive” in each case. Besides, the Potency result in experiment [9], in experiment [10], in experiment [11], in [12], in [13] and in experiment [14] was “inactive” each time. Moreover, the Potency result in [15] and in experiment [16] was “inactive” in each case. Besides, the compound was called inactive in experiment [6] and in experiment [8].
With `CN1CC(O)c2cc(N=NC(N)=O)c(O)cc21` (centres undefined), the Potency entry in [1], in experiment [2], in experiment [3], in experiment [4], in experiment [5] and in experiment [7] was “inactive” in each case. The Potency result in [9], in experiment [10], in experiment [11], in experiment [12], in experiment [13] and in experiment [14] was “inactive” throughout. For the same compound, the Potency entry in experiment [15] was “inactive”. For the same compound, the result in experiment [6] and in experiment [8] was inactive.
As to `NC(=O)Oc1ccc(Cc2ccccc2)cc1`, the Potency entry in experiment [1], in [2], in experiment [3], in experiment [4], in experiment [5] and in experiment [7] was “inactive” in each case. The Potency entry in experiment [9], in experiment [10], in [11], in experiment [12], in experiment [13] and in experiment [14] was “inactive” throughout. Moreover, the Potency entry in experiment [15] is “inactive”. Also, the result in experiment [6] and in experiment [8] was inactive.

The record behind these values is PubChem BioAssay (Tox21).
